Assay outcomes: PubChem, National Center for Advancing Translational Sciences (NCATS)
An excerpt weighted towards active compounds, which were near 5.3% of everything screened.
Tau fibril FP: inhibitors of human tau fibril formation. hit rate 0.39% among 280,000. K18 P301L tau heparin fibrillization, Alexa594 FP, 6 h. AID 1468. Potency, µM (doses to about 57.7 µM), for the others: at the top dose activity, negative = inhibition, actives largely listed as inhibitors. P10636; further: potency means the concentration at half of the fitted maximal effect; nearly all actives have a fitted effect of over 55% in size
Target sequence (P10636 561-689 P618L limits assumed): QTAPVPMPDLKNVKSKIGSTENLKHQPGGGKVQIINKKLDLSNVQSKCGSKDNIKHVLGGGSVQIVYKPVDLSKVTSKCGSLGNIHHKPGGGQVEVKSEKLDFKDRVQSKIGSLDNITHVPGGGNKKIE
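Read-out: fluorescence polarization of Alexa 594-labeled tau (0.24 uM), 555 nm excitation, 632 nm emission. Mixtures held 15 uM unlabeled K18 P301L, compound and 20 uM heparin, pH 7 acetate buffer, incubated 6 hr at 37 C.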
Tau fluor cs: counter-screen for tau fibril formation inhibitors | Potency, µM (top dose mostly 57.7 µM), for inactives: at the highest dose activity change, negative = decrease | tau K18 P301L Alexa594 fluorescence, heparin fibrillization | hit rate 0.93% among 280,000; further: potency means the concentration at half of the fitted maximal effect; nearly all actives have a fitted effect of over 55% in size
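Human tau K18 P301L (15 uM unlabeled, 0.24 uM Alexa 594-labeled) in 100 mM sodium acetate pH 7 with 20 uM heparin, 6 hr at 37 C. ThT 30 uM added, 1 hr ambient; Alexa 594 FP and total fluorescence read at 555/632 nm.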
Tau ThT inhib: inhibitors of human tau fibril formation, thioflavin T binding; P10636; recombinant tau K18 P301L (four-repeat tau fragment), heparin-induced fibrillization, ThT fluorescence; Potency, µM (series often up to 57.4 µM), without a hit: top-dose activity, negative = inhibition, hits mostly inhibitors; hit rate 2.1% among 270,000; further: potency means the concentration at half of the fitted maximal effect; nearly all actives have a fitted effect of over 55% in size
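Heparin-induced fibrillization of the P301L-mutant K18 repeat-domain fragment of human tau was followed by ThT binding in quantitative high-throughput format.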
KDM4E inh: inhibitors of human JMJD2E histone demethylase; Potency, µM (series often up to 57.1 µM), without a hit: top-dose activity change, negative = inhibition, usual class: inhibitors; B2RXH2; hit rate 1.6% among 230,000; AID 2147; JMJD2E catalytic domain, FDH-coupled NADH fluorescence (FDH is formaldehyde dehydrogenase);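 further: potency means the concentration at half of the fitted maximal effect; 0% = wells with enzyme and -100% = buffer wells without enzyme; nearly all actives have a fitted effect of over 50% in size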
Target sequence (B2RXH2 1-337 limits assumed): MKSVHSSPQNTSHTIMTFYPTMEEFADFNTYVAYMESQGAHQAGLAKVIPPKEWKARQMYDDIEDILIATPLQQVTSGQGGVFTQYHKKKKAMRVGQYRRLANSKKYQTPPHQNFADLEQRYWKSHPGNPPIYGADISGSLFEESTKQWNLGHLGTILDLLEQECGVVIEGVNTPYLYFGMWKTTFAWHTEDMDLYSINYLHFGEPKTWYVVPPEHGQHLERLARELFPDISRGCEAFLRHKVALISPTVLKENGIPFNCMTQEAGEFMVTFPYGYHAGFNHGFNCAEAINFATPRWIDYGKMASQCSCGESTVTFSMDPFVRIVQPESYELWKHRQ
Coupling enz: coupling enzyme interference in Giardia aldolase counter-screen; AID 2472; coupling enzyme system counterscreen, AmpLite Red fluorescence; activity change, negative = inhibition, % at 58.2 µM, hits read low; hit rate 0.67% among 290,000; in the data active means activity change below about -30%
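Activity here indicates interference with the coupling reaction, not aldolase inhibition. Compounds at 57.5 uM final met coupling enzymes for 10 min at RT; substrate and AmpLite Red detection followed, with a 525/598 nm fluorescence read after 20 min.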
Sfp PPTase inh: inhibitors of Bacillus subtilis Sfp phosphopantetheinyl transferase | Q9F4F7 | Biochemical Sfp PPTase activity, qHTS | Potency, µM, without a hit: largest response in the series, negative = inhibition, usual class: inhibitors | hit rate 3.5% among 310,000;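 further: the enzyme is Sfp with the accession as filed and its product quenches rhodamine fluorescence; potency means the concentration at half of the fitted maximal effect; 0% = enzyme reaction without inhibitor and -100% = no enzyme wells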
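After 15 min at room temperature with compound, 15 nM Sfp received 5 uM rhodamine-CoA plus 12.5 uM BHQ-2-ybbR (50 mM Hepes pH 7.6, 10 mM MgCl2). Rate came from the fluorescence difference over 30 min, ex 525/em 598 nm.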
Active calls of the source: *; u = inconclusive; x = no result given; [ ] = dose if it differs, or a comment. Unless noted, the call rests on the fitted dose curve; in most records, active means well fitted curve in the direction sought with a large enough effect; inconclusive means small, poorly fitted or top-dose-only effect, or another doubt; inactive means no such curve, though single readings can be large; an effect the other way counts as inactive or inconclusive. Unless noted, on the % scale 0 is the no-effect control and ±100 the full control effect.

SMILES	Tau fibril FP	Tau fluor cs	Tau ThT inhib	KDM4E inh	Coupling enz	Sfp PPTase inh
COC(=O)c1ccccc1NC(=O)NCCc1c(C)nn(C)c1C	-2%	1%	-1%	x	x	x
COC(CNC(=O)C1CCN(C(=O)c2cc3oc(C)cc3n2Cc2c(F)cccc2Cl)CC1)OC	-10%	-13%	-13%	u	-1	45µM*
Cc1ccc(NC(=O)Cn2cc(S(=O)(=O)N3CCN(c4ccccc4F)CC3)c3ccccc3c2=O)cc1F	14µM*	-29%	-4%	x	x	x
CCN1C(=O)[C@H]2[C@H]3[C@H](O)[C@H](O)C/C(=N/NC(=O)OCc4ccc(OC)cc4)[C@@H]3CC[C@@H]2C1=O	4%[11.6 µM]	0%[11.6 µM]	-8%[11.5 µM]	x	2	7%
CCOC(=O)CCCCN(Cc1ccccc1F)S(=O)(=O)c1ccc(F)c(C(=O)Nc2cc(Cl)cc(Cl)c2)c1	-14%	-23%	1%	x	x	x
CN(C)C(=O)c1ccc(-c2ccc3ncnc(NCc4ccccc4)c3c2)cc1	x	x	x	x	3	17%
CCOc1cc(N2CCOCC2)c(OCC)cc1NC(=O)CSc1cccc[n+]1[O-]	-10%	-9%	u	u	-33*	-33%
CCc1ccc(CC(=S)N2CCOCC2)cc1	-5%	-12%	-4%	3%	0	8%
COc1ccc(-c2cc(C(C)=O)c(C)n2CCC(=O)Nc2ccc(C(F)(F)F)cc2)cc1	-13%	u	-6%	x	x	x
COc1ccc(/C=N/Nc2cc(C)nc3c(C)cccc23)cc1	x	x	x	x	-3	u
COc1cc(Br)cc(C=Nc2cccc(C(F)(F)F)c2)c1O	-1%	-4%	14µM*	7%	-4	-6%
N#C/C(=C\c1ccc(-c2ccccc2Cl)o1)C(=O)Nc1nc2ccccc2s1	13%	-5%	3.5µM*	3%	-1	13%
O=C(c1ccc(Br)o1)N1CCN(c2ccccn2)CC1	5%	2%	1%	2%	-17	25µM*
CO[C@H]1OC2O[C@@]3(C)CC[C@H]4[C@H](C)CC[C@@H]([C@H]1C)[C@@]24OO3 (stereo not given in full)	x	x	x	x	x	21%
CNC(=O)c1c(C)[nH]c(=S)c(C#N)c1-c1ccco1	-7%	-4%	u	32µM*	-2	8.9µM*
CCOC(=O)Oc1ccc2c(c1)C(C)=CC(C)(C)N2C(=O)OCC	-2%	-17%	-15%	2%	-7	-9%
CCn1nnc2cc(C(=O)Nc3cc(C)ccc3C)ccc21	-10%	-9%	-15%	x	x	x
CC(C)(C)c1ccc(-c2n[nH]c(=S)n2-c2ccccc2)cc1	x	x	x	x	5	16%
Cc1cccc2sc(N(CCCN(C)C)C(=O)c3ccc(C(=O)c4ccccc4)cc3)nc12	x	x	x	x	x	79µM*
COc1ccccc1Nc1nc(-c2sc(N)nc2C)cs1	x	x	x	x	-10	50µM*
CCOc1ccc(Nc2nc(C)c(NC(=O)c3cccc(F)c3)c(Nc3ccc(OCC)cc3)n2)cc1	10%	7.9µM*[quencher]	u	x	x	x
COC(=O)c1c(NC(=O)CCCOc2ccc(C)cc2)sc2c1CCCC2	-10%	-28%	u	x	x	x
CC(C)CC1=NN2C(=N)/C(=C\c3coc4ccccc4c3=O)C(=O)N=C2S1	u	u	32µM*	u	5	-20%
COC(=O)c1sccc1NC(=O)c1cc(-c2ccc(C)cc2)nc2ccccc12	-4%	-14%	-14%	6%	0	5%
CC(=C\c1ccccc1)/C=C1/SC(=S)N(C(C(=O)O)C(C)C)C1=O (stereo not given)	-10%	-13%	25µM*	-15%	1	-6%
O=C1C2C3C=CC(C3)C2C(=O)N1CNc1ccc(O)cc1 (stereo not given)	8.9µM*	u	3.2µM*	u	-54*	56µM*
CCCCn1cc[n+](C)c1	x	x	x	x	1	5%
